Measurements taken from PubChem BioAssay (NCATS).
Records with an inconclusive call do not appear. Calls of active or inactive are those of the source. Unless noted, calls follow the shape of the dose curve; as a rule, active = well fitted curve in the direction sought with a large enough effect; inconclusive = small, poorly fitted or top-dose-only effect, or another doubt; inactive = no such curve, though single readings can be large; an effect the other way counts as inactive or inconclusive.

How the values were obtained:
[1] = MultiTox-Fluor Cytotoxicity Assay - LYMP1-001 - Dead Cells (AID 946); conditions: LYMP1-001 lymphoblastoid cells, dead-cell protease fluorescence; series mostly up to 92.2 µM;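 also: cells exposed to compound for 16 h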
Outline: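 AC50 from Hill fit of concentration-response; data normalized to DMSO (basal) and 15 uM tetraoctylammonium bromide (100%). LYMP1-001 lymphoblastoid cells, 2500/well, 16 hr compound at 37 C; dead-cell protease fluorescence, Ex/Em 485/520.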

[2] = Cell Viability - LYMP1-002 - Assay at 16 hr (AID 948); conditions: LYMP1-002 lymphoblastoid cell viability; series mostly up to 92.2 µM
Outline: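 Seed 2500 LYMP1-002 cells per well in complete medium and hold 5 hr at 37 C. Add compound across a concentration series and incubate 16 hr at 37 C. Add CellTiter-Glo, wait 30 min at room temperature, read luminescence.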

[3] = MultiTox-Fluor Cytotoxicity Assay - LYMP1-002 - Live Cells (AID 955); conditions: LYMP1-002 lymphoblastoid live-cell protease fluorescence viability; series mostly up to 46.1 µM;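 also: cells exposed to compound for 16 hours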
Outline: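 Cells were seeded at 2500 per well and incubated 5 hr. Compounds were then added for 16 hr at 37 C, followed by MultiTox-Fluor reagent for 60 min at room temperature and fluorescence reading of viable-cell protease signal.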

[4] = MultiTox-Fluor Cytotoxicity Assay - LYMP1-002 - Dead Cells (AID 960); conditions: LYMP1-002 lymphoblastoid cells, dead-cell protease fluorescence; series mostly up to 46.1 µM;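 also: cells exposed to compound for 16 h at 37 °C; nearly all actives have a fitted effect of over 60% in size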
Outline: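 Cells were plated, rested 5 hr, then treated with compound dilution series for 16 hr at 37 C. After adding substrate reagent and 60 min at room temperature, dead-cell protease fluorescence gave concentration-response curves fitted by the Hill equation.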

[5] = Cell Viability - LYMP2-001 (AID 921); conditions: LYMP2-001 lymphoblastoid cell viability; series mostly up to 92.2 µM;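 also: cells exposed to compound for 24 h at 37 °C; nearly all actives have a fitted effect of over 70% in size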
Outline: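 Steps: seed 2500 lymphoblastoid cells/well; 5 hr, 37 C; add compound; 24 hr, 37 C; CellTiter-Glo reagent, 30 min room temperature; read luminescence. Concentration-response modeled by Hill equation for AC50.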

[6] = MultiTox-Fluor Cytotoxicity Assay - LYMP1-001 - Live Cells (AID 947); conditions: LYMP1-001 lymphoblastoid cells, live-cell protease fluorescence viability; series mostly up to 92.2 µM
[7] = Confirmation and Secondary Assay for Modulators of Hemoglobin Beta Chain Splicing at IVS2 705 locus (AID 930); conditions: HeLa EGFP-705 splicing reporter, GFP fluorescence, 48 h; series mostly up to 46.1 µM;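 also: HeLa cells stably expressing the EGFP-705 splicing reporter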
Outline: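 HeLa cells stably carrying EGFP interrupted by mutant beta-globin IVS2-705 intron (CMV-driven) were seeded at 500 cells/well, treated next day with compound for 2 days at 37C; corrected splicing restores EGFP, read as total peak GFP intensity per well.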

[8] = Confirmation and Secondary Assay for Modulators of Hemoglobin Beta Chain Splicing at IVS2 654 locus (AID 910); conditions: HeLa EGFP-654 splicing reporter, GFP fluorescence, 48 h; series mostly up to 46.1 µM;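 also: HeLa cells stably carrying EGFP split by mutant beta-globin IVS2-654 intron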
Outline: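 HeLa cells stably expressing EGFP interrupted by β-globin IVS2-654 intron, seeded overnight in Opti-MEM/2% FCS, then treated 2 days at 37 °C. Restored splicing read as total peak GFP intensity per well by laser scanning cytometry (488 nm excitation, 500–520 nm emission); 500 nM antisense PNA as control.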

[9] = biological target: Pyruvate kinase (Leishmania mexicana) (UniProt Q27686); test: qHTS Validation Assay for Inhibitors of Leishmania Mexicana Pyruvate Kinase (AID 945); conditions: purified L. mexicana pyruvate kinase, enzyme activity, E451W mutant enzyme; series mostly up to 57.5 µM
Pyruvate kinase (Leishmania mexicana), sequence (Q27686 2-499 E452W): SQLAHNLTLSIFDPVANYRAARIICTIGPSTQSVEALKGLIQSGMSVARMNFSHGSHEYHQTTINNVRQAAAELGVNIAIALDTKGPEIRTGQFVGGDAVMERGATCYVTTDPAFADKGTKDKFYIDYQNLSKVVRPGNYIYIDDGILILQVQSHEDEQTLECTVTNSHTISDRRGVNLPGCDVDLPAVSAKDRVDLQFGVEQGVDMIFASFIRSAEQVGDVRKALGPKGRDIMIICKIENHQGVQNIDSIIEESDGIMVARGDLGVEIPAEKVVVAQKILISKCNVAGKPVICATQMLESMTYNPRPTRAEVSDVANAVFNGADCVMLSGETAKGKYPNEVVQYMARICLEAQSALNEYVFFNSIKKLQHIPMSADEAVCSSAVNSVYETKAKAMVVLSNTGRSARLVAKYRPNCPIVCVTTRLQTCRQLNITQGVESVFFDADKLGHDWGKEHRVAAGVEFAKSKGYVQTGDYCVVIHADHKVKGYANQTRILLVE
Outline: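 LmPYK E451W 0.2 nM; 0.5 mM PEP, 0.1 mM ADP, 7 mM MgCl2, 50 mM KCl, imidazole pH 7.2, 0.01% Tween 20, 0.05% BSA; 1 h RT; PKLight luminescence; DMSO-normalized.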

[10] = biological target: Pyruvate kinase PKM (Homo sapiens) (UniProt P14618); test: qHTS Assay for Activators of Human Muscle Pyruvate Kinase (AID 954; active = well fitted curve in the direction sought with a large enough effect, not every such curve was filed as active); conditions: purified human muscle pyruvate kinase, luciferase-coupled luminescence, 1 h; series mostly up to 57.5 µM
Pyruvate kinase PKM (Homo sapiens), sequence (P14618 whole entry, looked up): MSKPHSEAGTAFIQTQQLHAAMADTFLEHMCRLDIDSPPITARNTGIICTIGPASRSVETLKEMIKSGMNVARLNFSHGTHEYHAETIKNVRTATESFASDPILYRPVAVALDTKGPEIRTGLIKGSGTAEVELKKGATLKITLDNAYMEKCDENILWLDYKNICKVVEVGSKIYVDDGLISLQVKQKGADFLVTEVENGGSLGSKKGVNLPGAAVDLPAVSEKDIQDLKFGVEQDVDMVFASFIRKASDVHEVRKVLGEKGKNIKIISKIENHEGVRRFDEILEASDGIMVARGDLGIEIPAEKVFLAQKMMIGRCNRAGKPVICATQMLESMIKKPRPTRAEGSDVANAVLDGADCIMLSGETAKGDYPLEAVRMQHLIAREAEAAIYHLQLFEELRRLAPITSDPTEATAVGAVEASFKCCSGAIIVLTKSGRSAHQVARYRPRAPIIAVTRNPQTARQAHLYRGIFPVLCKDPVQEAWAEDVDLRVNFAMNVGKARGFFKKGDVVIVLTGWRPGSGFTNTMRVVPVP
Outline: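 A coupled luminescent readout tracked ATP made from ADP by purified PKM2. Final conditions included 0.1 nM enzyme, PEP and ADP at 0.5 and 0.1 mM, pH 7.2 imidazole buffer with BSA, and a one-hour room-temperature reaction.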

Measured: outcome

Nc1ccccc1N
inactive: [1] | [2] | [3] | [4]

Cc1ccc(N)cc1O
inactive: [5] | [1] | [6] | [2] | [3] | [4]

CC(C)C(N)C(=O)OCCOCn1cnc2c(=O)[nH]c(N)nc21 (stereo not drawn)
inactive: [7]

CC(=O)c1cc2c(cc1O)OC(C)(C)C=C2
inactive: [8] | [7]

CC(=O)O[C@@H]1CC(C)=C2[C@H]1[C@H](C)CC[C@H]2/C=C(\C)C(=O)O
inactive: [5] | [1] | [6] | [2] | [3] | [4]

CC(=O)O[C@H]1C(=O)[C@@]2(C)[C@H]([C@H](OC(=O)c3ccccc3)[C@]3(O)C[C@H](OC(=O)[C@H](O)[C@@H](NC(=O)c4ccccc4)c4ccccc4)C(C)=C1C3(C)C)[C@]1(OC(C)=O)CO[C@@H]1C[C@@H]2O
inactive: [9] | [10]

CC(C)[N+]1(C)C2CCC1CC(OC(=O)C(CO)c1ccccc1)C2 (stereo not drawn)
inactive: [8] | [7]
